Bioassay records as filed in PubChem BioAssay.
TGFb inhibitor – TGF-b pathway inhibition | 1.2% of 410,000 active | AID 588855 | HepG2 CAGA-GFP TGF-b/SMAD3 reporter, GFP fluorescence, 18 h; TGF-beta stimulated, 500 pg/mL final | Potency, µM (top dose mostly 46.1 µM), for inactives: at the highest dose activity, negative = inhibition, usual class: inhibitors; also: % is scaled to controls: 0 for no effect and ±100 for the full control effect; nearly all actives have a fitted effect of over 65% in size
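Inhibition of TGF-beta-driven CAGA-GFP reporter expression in HEPG2 cells is measured by cellular GFP fluorescence after 18 h stimulation with 500 pg/mL recombinant TGF-beta in 1% FBS medium at 37 degrees C.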
HT1080 IDH1KD tx – HT-1080 IDH1 knockdown cell toxicity (counter line) | Potency, µM (top dose mostly 46.1 µM), inactives show at the highest dose activity, negative = toxicity, most hits filed as cytotoxic | AID 686971 | 2% of 360,000 active | HT-1080 IDH1 knockdown viability, ATP luminescence, 48 h;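 also: 0% = DMSO wells and -100% = cell-free medium wells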
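Luminescent ATP read-out (CellTiter-Glo, 10 min at room temperature) after 48 h compound exposure at 37 °C gave viability of IDH1-knockdown HT-1080 cells. Activity was normalised to DMSO and cell-free wells, then fitted as concentration-response curves.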
HepG2 tox – kills HepG2 cells in TGF-b inhibitor counter-screen. HepG2 CAGA-GFP viability, ATP luminescence, 18 h. Potency, µM (top dose mostly 46.1 µM), for inactives: at the highest dose activity change, negative = cytotoxicity, most hits filed as cytotoxic. 0.76% of 410,000 active
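HepG2 CAGA-GFP cells (1000/well, DMEM with 1% FBS) received compound, then TGF-beta at 500 pg/mL final, and were incubated 18 hours at 37 degrees C. Viability was read by CellTiter-Glo luminescence. Media-only wells were set as complete cell-killing and DMSO as no toxicity.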
ATXN viability – viability counter-screen for ATXN expression inhibitors; S2 cells (HEK-293 line with an ATXN2-luciferase reporter) viability, CellTiter-Fluor protease fluorescence, 24 h; Potency, µM (highest dose often 56.7 µM), most hits filed as cytotoxic; 0.49% of 400,000 active; AID 651635; also: nearly all actives have a fitted effect of over 40% in size
HT1080-NT tox – kills 2HG-producing HT-1080-NT fibrosarcoma cells; HT-1080-NT fibrosarcoma viability, CellTiter-Glo ATP luminescence, 48 h; Potency, µM (top dose mostly 46.1 µM), without a hit: top-dose activity, negative = less viability, actives largely listed as cytotoxic; 1.6% of 360,000 active; AID 686970;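 also: NT is the 2HG producing partner of a matched IDH1 knockdown line; 0% = DMSO-treated cells and -100% = media-only wells without cells; nearly all actives have a fitted effect of over 55% in size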
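HT-1080-NT fibrosarcoma cells (2HG-overproducing), 750 cells/well in RPMI with 5% FBS, dosed after 2 h and incubated 48 h at 37C. CellTiter-Glo luminescence normalized to DMSO and no-cell wells; concentration-response curves fitted and classed.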
ATXN2 expr inh – reduces ATXN2 reporter expression in HEK-293 cells. HEK-293 ATXN2-luciferase reporter, luminescence, 24 h. Potency, µM (highest dose often 57 µM), without a hit: at the top dose activity change, negative = inhibition, actives largely listed as inhibitors. 0.72% of 360,000 active; also: % is scaled to controls: 0 for no effect and ±100 for the full control effect; nearly all actives have a fitted effect of over 55% in size
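qHTS (up to 57 uM final) was run with 24 h compound exposure of reporter cells at 37 °C. Each well was multiplexed: SteadyGlo luminescence measured ATXN2-luciferase expression after a fluorogenic Gly-Phe-AFC viability readout (25 uM final).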
* = called active by the depositor. This is a sample that favours compounds with a hit; in the whole collection about 3.8% have one here. Calls follow the shape of the dose curve; as a rule, active = well fitted curve in the direction sought with a large enough effect; inconclusive = small, poorly fitted or top-dose-only effect, or another doubt; inactive = no such curve, though single readings can be large; an effect the other way counts as inactive or inconclusive. Potency is read from the fitted curve at half-maximal effect.

What do the screens show for `CN1CCN(c2ccc(NC(=O)c3ccc(-c4ccc(Br)cc4)o3)cc2)CC1`?
TGFb inhibitor: inconclusive; HT1080 IDH1KD tx: 23µM*; HepG2 tox: 22µM*; ATXN viability: inconclusive; HT1080-NT tox: 15µM*; ATXN2 expr inh: inconclusive

Results for CC1(C2CCN(Cc3c[nH]c4ccccc34)CC2)NC(=O)N(CCN2CCOCC2)C1=O (stereo not drawn) ?
ATXN viability: inactive

What do the screens show for `CCOC(=O)c1cc(C)nc(Sc2ccc(C)cc2)c1C#N`?
TGFb inhibitor: 27%; HT1080 IDH1KD tx: 21µM*; HepG2 tox: 21%; ATXN viability: inactive; HT1080-NT tox: inconclusive; ATXN2 expr inh: -3%

How did C#Cc1ccccc1OCCCN1CCC(C(O)(c2ccccc2)c2ccccc2)CC1 do in these assays?
HT1080 IDH1KD tx: 16µM*; ATXN viability: 40µM*; HT1080-NT tox: 16µM*; ATXN2 expr inh: 32µM*

Results for CC(=O)Nc1ccc(-c2ccnc3c2CC(C(=O)NCC2CCOCC2)O3)cc1 (stereo not drawn) ?
TGFb inhibitor: -6%; HT1080 IDH1KD tx: inconclusive; HepG2 tox: -5%; ATXN viability: inactive; HT1080-NT tox: inconclusive; ATXN2 expr inh: 15%

Results for O=C(Cc1ccc(OCCC2CCCCC2)cc1)NO ?
TGFb inhibitor: -15%; HepG2 tox: -7%

Results for CCn1c(C(=O)N2CCC(C(=O)N3CCN(c4cc(C)ccc4C)CC3)CC2)cc2sccc21 ?
TGFb inhibitor: inconclusive; HepG2 tox: -21%

How did CCC1CN(CCNC(=O)c2ccc(N3CCOCC3)cc2)Cc2cc(OC)ccc2O1 (stereo not drawn) do in these assays?
ATXN viability: inactive

How did CC1CC2(CCCC2)Nc2ccc(F)cc21 (stereo not drawn) do in these assays?
TGFb inhibitor: 0%; HT1080 IDH1KD tx: -1%; HepG2 tox: -15%; ATXN viability: inactive; HT1080-NT tox: 0%; ATXN2 expr inh: -4%

Results for OC(c1ccc(Cl)c(F)c1)c1ncc(-c2ccccc2F)[nH]1 (stereo not drawn) ?
TGFb inhibitor: 4%; HT1080 IDH1KD tx: inconclusive; HepG2 tox: -29%; ATXN viability: inactive; HT1080-NT tox: inconclusive; ATXN2 expr inh: 2%

What do the screens show for `CCOc1ccc(C(=O)NCc2nnnn2-c2ccc(C)c(C)c2)cc1OCC`?
TGFb inhibitor: 0%; HepG2 tox: -23%

Results for Nc1ccc(C(=O)N/N=C/c2cn(Cc3cccc(F)c3)c3ccccc23)cc1 ?
TGFb inhibitor: 1.3µM*; HT1080 IDH1KD tx: -26%; HepG2 tox: -1%; ATXN viability: inactive; HT1080-NT tox: -5%; ATXN2 expr inh: -31%

What do the screens show for `O=S1(=O)C=C(SCCN2CCCCC2)c2ccccc21`?
TGFb inhibitor: 1%; HT1080 IDH1KD tx: 15%; HepG2 tox: -47%; ATXN viability: inactive; HT1080-NT tox: 11%; ATXN2 expr inh: 52%

What do the screens show for `COC(=O)c1c(C)n(-c2ccc(C)cc2)c2ccc(O)cc12`?
TGFb inhibitor: inconclusive; HT1080 IDH1KD tx: 20µM*; HepG2 tox: -39%; ATXN viability: inactive; HT1080-NT tox: 13µM*; ATXN2 expr inh: -14%

Results for Nc1c(C(=O)NCc2ccco2)c2nc3ccccc3nc2n1CCc1ccc(F)cc1 ?
TGFb inhibitor: 16µM*; HT1080 IDH1KD tx: inconclusive; HepG2 tox: -103%; HT1080-NT tox: inconclusive; ATXN2 expr inh: -34%

Results for COc1ccc(C2=CC(=O)N(Nc3ccccc3)C2=O)cc1 ?
TGFb inhibitor: inconclusive; HT1080 IDH1KD tx: 16µM*; HepG2 tox: -151%; ATXN viability: inactive; HT1080-NT tox: inconclusive; ATXN2 expr inh: -27%

What do the screens show for `COc1ccc(/C=C/C(=O)N2CCc3c(cnc(C)c3CNS(=O)(=O)c3cccs3)C2)cc1`?
ATXN viability: inactive

What do the screens show for `CC(=NNC(=S)N(Cc1ccccn1)Cc1ccccn1)c1cnccn1`?
TGFb inhibitor: inconclusive; HT1080 IDH1KD tx: 0.58µM*; HepG2 tox: -44%; ATXN viability: inconclusive; HT1080-NT tox: inconclusive; ATXN2 expr inh: 1.3µM*

Results for Cc1ccc2[nH]cc(C(O)c3c[nH]c4ccc(C)cc34)c2c1 ?
TGFb inhibitor: 10µM*; HepG2 tox: 10%

Results for COc1cc([C@H]2Oc3cc([C@H]4Oc5cc(O)cc(O)c5C(=O)[C@H]4O)ccc3O[C@H]2CO)ccc1O ?
ATXN2 expr inh: -13%

What do the screens show for `COc1ccc(-c2c(-c3cc(OC)c(OC)c(OC)c3)noc2C)cn1`?
TGFb inhibitor: inconclusive; HT1080 IDH1KD tx: 1.5µM*; HepG2 tox: -1%; ATXN viability: inconclusive; HT1080-NT tox: inconclusive; ATXN2 expr inh: 3%

How did O=C(NC1CCCCC1)c1ccc(CSc2nc3ccncc3n2Cc2cccc(F)c2)cc1 do in these assays?
TGFb inhibitor: inconclusive; HepG2 tox: -20%; ATXN viability: inconclusive; ATXN2 expr inh: inconclusive

What do the screens show for `COCCNC(=S)N/N=C(\C)c1ccccc1O`?
TGFb inhibitor: 5.6µM*; HT1080 IDH1KD tx: 9%; HepG2 tox: -95%; ATXN viability: inactive; HT1080-NT tox: 10%; ATXN2 expr inh: 9%

How did OC[C@@H]1[C@@H](c2ccc(Cl)cc2)C(c2cccc(Cl)c2)=NN1c1ccccc1 do in these assays?
TGFb inhibitor: 11µM*; HT1080 IDH1KD tx: -28%; HepG2 tox: 13µM*; HT1080-NT tox: inconclusive; ATXN2 expr inh: inconclusive

How did OC[C@H]1O[C@@H](Oc2ccc(O)cc2)[C@H](O)[C@@H](O)[C@H]1O do in these assays?
ATXN2 expr inh: 9%

What do the screens show for `O=C(Nc1nc2ccc(F)cc2s1)c1nc(S(=O)(=O)Cc2ccccc2)ncc1Cl`?
TGFb inhibitor: inconclusive; HepG2 tox: -116%; ATXN viability: 14µM*; ATXN2 expr inh: inconclusive
